# In the supplement of paper PMC6522484:
# ± gives the standard deviation of the averaged measurements.
# Tests used:
# DLD1 [1] = experiment: cell viability (CellTiter-Glo) relative to plate median (fraction of plate median); higher = more viable cells; settings: 5 µM; treatment time 24 h; reporter: 7TFP
# Summary of the method: (§1)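 Signals from firefly luciferase or CellTiterGlo readouts were normalised well by well to the plate median using webcellHTS2, additively and with no log transformation. They came from colorectal cancer cell lines stably holding lentiviral TCF/Wnt firefly luciferase reporters (7TFP or TCF4/Wnt), treated with library compounds at a final 5 µM for 24 h. The mean of two independent replicates is given.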
# HCT116 = experiment: as above; settings: 5 µM; treatment time 24 h; reporter: TCF4/Wnt
# Summary of the method: as §1
# SW480 [2] = experiment: as above; settings: 5 µM; treatment time 24 h; reporter: 7TFP
# Summary of the method: as §1
# DLD1 [3] = experiment: TCF/Wnt firefly luciferase reporter signal relative to plate median (fraction of plate median); higher = higher Wnt reporter signal; settings: 5 µM; treatment time 24 h; reporter: 7TFP
# Summary of the method: as §1
# SW480 [4] = experiment: as above; settings: 5 µM; treatment time 24 h; reporter: 7TFP
# Summary of the method: as §1
Structure (SMILES),cell viability (DLD1 [1]),cell viability (HCT116),cell viability (SW480 [2]),TCF/Wnt firefly luciferase reporter signal (DLD1 [3]),TCF/Wnt firefly luciferase reporter signal (SW480 [4])
c1ccc(CC2=NCCN2)cc1,0.994 ± 0.066,1.04 ± 0.075,0.9775 ± 0.00071,0.952 ± 0.082,1.01 ± 0.12
CCC(=O)O[C@]1(C(=O)CCl)[C@@H](C)C[C@H]2[C@@H]3CCC4=CC(=O)C=C[C@]4(C)[C@@]3(F)[C@@H](O)C[C@@]21C,1.03 ± 0.035,0.9775 ± 0.0078,1.01 ± 0.035,0.896 ± 0.27,0.893 ± 0.027
NC[C@H]1O[C@H](O[C@H]2[C@H](O[C@@H]3O[C@H](CO)[C@@H](O)[C@H]3O)[C@@H](O)[C@H](N)C[C@@H]2N)[C@H](N)[C@@H](O)[C@@H]1O,0.955 ± 0.018,0.996 ± 0.0014,0.962 ± 0.0014,1.04 ± 0.057,0.994 ± 0.023
CC(=O)NCC(=O)c1c[nH]c2ccccc12 [N-Acetyl-beta-oxotryptamin],1.02 ± 0.048,0.983 ± 0.095,0.982 ± 0.013,1.11 ± 0.085,0.932 ± 0.052
CC[C@H]1OC(=O)[C@H](C)C(=O)[C@H](C)[C@@H](O[C@@H]2O[C@H](C)C[C@H](N(C)C)[C@H]2O)[C@](C)(OC)C[C@@H](C)C(=O)[C@H](C)[C@H]2N(CCCCn3cnc(-c4cccnc4)c3)C(=O)O[C@]12C,0.997 ± 0.018,0.968 ± 0.1,1.02 ± 0.04,1.07 ± 0.05,1.07 ± 0.035
CCCCCCCCCCCC[C@H](O)[C@@H]1CC[C@@H]([C@@H](O)CCCCCCCC(=O)CC[C@@H](O)CC2=C[C@H](C)OC2=O)O1 [annocherin],0.904 ± 0.09,0.871 ± 0.082,0.921 ± 0.093,0.843 ± 0.12,0.855 ± 0.32
COc1cc(OC)c2c(OC)c(-c3ccc4c(c3)OCO4)c(=O)oc2c1,1.04,1.08 ± 0.05,1.01 ± 0.061,0.804 ± 0.36,0.867 ± 0.34
CC(=O)OC[C@@]1(O)C[C@@]23CC[C@@H]4c5ccoc5CC[C@@]4(C)[C@@H]2CC[C@@H]1C3,1.02 ± 0.028,1.05 ± 0.042,1.02,1.08 ± 0.16,1.16 ± 0.057
CC(=O)O[C@H]1CC[C@]2(C)[C@H]3CC[C@@]4(C)[C@H](c5ccoc5)OC(=O)[C@H]5O[C@]54[C@]3(C)[C@H](OC(C)=O)C[C@H]2C1(C)C [3beta-ACETOXYDEOXODIHYDROGEDUNIN],1.03 ± 0.054,1.01 ± 0.077,0.949 ± 0.1,1.02 ± 0.061,1.04 ± 0.028
CC1(C)CC2C1CC[C@]1(C)CCC3C(C(=O)O)CC(=O)O[C@@]32C1 (stereo not given in full) [3-HYDROXY-4-(SUCCIN-2-YL)-CARYOLANE delta-LACTONE],1.01 ± 0.088,0.9705 ± 0.00071,0.962 ± 0.035,1.07 ± 0.085,0.986 ± 0.021
Nc1ccc(S(=O)(=O)Nc2ncccn2)cc1,0.92 ± 0.032,1.04 ± 0.069,0.9685 ± 0.0021,1.05 ± 0.14,1.01 ± 0.083
CCN(CC)C(=O)c1cccc(C)c1,0.954 ± 0.041,1.01 ± 0.05,0.991 ± 0.028,1.03 ± 0.079,0.923 ± 0.061
C=C(C)[C@@H]1CC[C@]2(CO)CC[C@]3(C)[C@H](CC[C@@H]4[C@@]5(C)CC[C@H](O)C(C)(C)[C@@H]5CC[C@]43C)[C@@H]12,0.995 ± 0.064,0.973 ± 0.053,0.978 ± 0.027,1.135 ± 0.0071,1.045 ± 0.0071
c1ccc(-c2ccc(C(c3ccccc3)n3ccnc3)cc2)cc1 (stereo not given),1.03 ± 0.035,1.01 ± 0.026,0.965 ± 0.011,0.938 ± 0.016,0.923 ± 0.033
NC[C@H]1CC[C@H](C(=O)O)CC1,0.995 ± 0.022,1.025 ± 0.0071,1.02 ± 0.014,0.927 ± 0.1,0.981 ± 0.028
CCCCC[C@@H](O)[C@H]1C(=O)O[C@H](C)[C@@H](O)/C=C/C=C/C=C/C=C/C=C(\C)[C@@H](O)C[C@H](O)C[C@H](O)C[C@H](O)C[C@H](O)C[C@H](O)C[C@@H]1O,1.02,1.05 ± 0.05,0.989 ± 0.03,1.01 ± 0.022,1.09 ± 0.078
O=C(OCC(O)CO)c1ccccc1Nc1ccnc2cc(Cl)ccc12 (stereo not given),0.984 ± 0.037,1.015 ± 0.0071,1.02 ± 0.021,0.954 ± 0.15,0.922 ± 0.044
CC(C)CCCC(C)N (stereo not given),0.99 ± 0.012,0.929 ± 0.031,0.9345 ± 0.0092,0.875 ± 0.03,0.9465 ± 0.0078
NS(=O)(=O)c1cc2c(cc1Cl)NCNS2(=O)=O,0.988 ± 0.1,1.02,1.04 ± 0.042,1.15 ± 0.071,1.1 ± 0.028
COc1cc(C)c(C(=O)O)c(O)c1,1.05 ± 0.014,1.11 ± 0.14,1 ± 0.037,0.924 ± 0.0085,0.986 ± 0.02
Oc1cc2c(cc1O)C1c3ccc(O)c(O)c3OCC1(O)C2 (stereo not given),1.03 ± 0.028,1.04 ± 0.028,1 ± 0.023,0.944 ± 0.035,1.04 ± 0.035
NC(=O)c1cnccn1,0.988 ± 0.045,0.9595 ± 0.0035,1.02 ± 0.05,1.02 ± 0.13,0.942 ± 0.083
C=CCc1ccc(O)c(OC)c1,0.978 ± 0.013,1.07 ± 0.16,0.943 ± 0.063,1.06 ± 0.12,1.09 ± 0.078
O=c1cc[nH]c(=S)[nH]1 [Thiouracil],1.08 ± 0.17,1.12 ± 0.11,1.04 ± 0.064,0.944 ± 0.093,0.8625 ± 0.00071
COc1ccccc1OCC(O)COC(N)=O (stereo not given),1.02 ± 0.076,1.01 ± 0.089,0.995 ± 0.035,0.982 ± 0.054,0.967 ± 0.047
C[C@H]1C[C@@H]2[C@H]([C@@H](O)C[C@@]3(C)[C@H]2CC[C@]3(O)C(=O)CO)[C@@]2(C)C=CC(=O)C=C12,1.01 ± 0.029,1.02 ± 0.056,1.04 ± 0.014,0.9235 ± 0.005,1.02 ± 0.062
CN[C@@H]1[C@H](O)[C@H](NC)[C@H]2O[C@@]3(O)C(=O)C[C@@H](C)O[C@H]3O[C@@H]2[C@H]1O,1.04 ± 0.08,1.004 ± 0.0085,0.978 ± 0.025,1.24 ± 0.18,1.09 ± 0.13
O=c1n(CCCN2CCN(c3cccc(Cl)c3)CC2)nc2ccccn12,1.005 ± 0.0071,0.987 ± 0.12,1.01 ± 0.014,1.08 ± 0.28,0.971 ± 0.083
